Shown are actives, neighbours in structure and some others; about 2.3% of the full set was active somewhere.
rat GALR2 ag = agonists of rat galanin receptor 2 (GALR2); 16,000 compounds, 0.5% hits; AID 833, 2007; activation, % at 10 µM; cell-based GALR2 agonist screen; Galanin receptor type 2 (Rattus norvegicus), O08726; in the data active means activation above about 15%
Target sequence (O08726 whole entry, looked up): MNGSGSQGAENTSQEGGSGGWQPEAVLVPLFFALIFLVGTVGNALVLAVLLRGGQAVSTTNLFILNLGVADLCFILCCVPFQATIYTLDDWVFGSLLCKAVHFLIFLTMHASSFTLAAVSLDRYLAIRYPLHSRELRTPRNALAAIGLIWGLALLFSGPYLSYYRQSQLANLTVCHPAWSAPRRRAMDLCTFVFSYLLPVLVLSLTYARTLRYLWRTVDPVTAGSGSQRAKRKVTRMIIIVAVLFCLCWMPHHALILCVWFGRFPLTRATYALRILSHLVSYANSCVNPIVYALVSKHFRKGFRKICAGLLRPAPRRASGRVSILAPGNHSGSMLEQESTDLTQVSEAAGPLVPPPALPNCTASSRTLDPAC
TLR4 MyD88 blk = inhibitors of human TLR4-MyD88 binding; 16,000 compounds, 0.06% hits; Cell-based TLR4-MyD88 binding inhibition assay; inhibition, % at 10 µM; Toll-like receptor 4 (Homo sapiens), O00206; AID 811, 2007; in the data active means inhibition above about 45%
S1P1 ag = activates the human S1P1 receptor; 16,000 compounds, 1.5% hits; Sphingosine 1-phosphate receptor 1 (Homo sapiens), P21453; AID 1044, 2008; S1P1 agonist cell-based reporter assay; activation, % at 4.5 µM; in the data active means activation above about 80%
Starred values were filed as active, the others as inactive; . = not tested or not shown.

SMILES	rat GALR2 ag	TLR4 MyD88 blk	S1P1 ag
CCOC(=O)Cc1cc(=O)n2[nH]c(-c3cccs3)cc2n1	-6	-8	-3
COc1ccc(OC)c(/C=C(\C#N)C(N)=O)c1	-5	12	92*
O=[N+]([O-])c1cccc(C2Oc3ccccc3C3CC(c4ccccc4)=NN32)c1 (centres undefined)	-8	-4	-5
CC(C)(C)OC(=O)/C(C#N)=C/c1cccs1	-6	-1	-12
c1ccc(COc2ccc(CCC3OCCO3)cc2)cc1	15*	10	31
CC(C)(C)c1cc(C(=O)NNC(=S)Nc2ccccc2)n(Cc2ccc(Cl)cc2Cl)n1	-9	-2	101*
Cc1c(C(=O)NNc2cc(C(F)(F)F)ccc2Cl)n(C)oc1=O	-5	-4	19
CC(C)(C)c1ccc(NC(=O)CN2CCOCC2)c(NC(=O)c2cccs2)c1	-6	-23	-4
CCOC(=O)c1cnn(-c2nc(-c3ccccc3)cs2)c1C(F)(F)F	-8	-12	82*
CC(C)(C)CN/C(C#N)=C(\N)C#N	3	13	106*
O=C1/C(=C/c2cccs2)CC/C1=C\c1cccs1	6	6	81*
Cc1cc(N=Nc2cccc(C(F)(F)F)c2)ccc1N	-12	-1	101*
COc1ccc(N=Nc2cc(C)c(O)c(CN3CCCCC3)c2)cc1	-6	9	101*
Cc1cc(NC(=O)C(Cl)Cl)n(-c2ccccc2)n1	-3	9	-12
COc1c(C(=O)Nc2nc(-c3ccc(F)c(F)c3)cs2)csc1Cl	-4	-8	-19
C#CC(CC)(CC)N=Cc1cc(Br)ccc1OCC	-6	16	123*
COc1ccc(CCN2C(=O)CSC2=Nc2ccc(C(C)C)cc2)cc1OC	-8	-1	108*
NS(=O)(=O)c1ccc(N/N=C2\CSCc3ccccc32)c([N+](=O)[O-])c1	-6	-20	13
FC(F)(F)c1cc(-c2nsc(N3CCOCC3)n2)cc(C(F)(F)F)c1	22*	-1	27
CN(CCc1ccccn1)C(=O)c1nccnc1C(=O)O	-5	14	94*
NNC(=O)CNS(=O)(=O)c1cccc2nsnc12	-6	-4	3
O=S(=O)(Nc1ccc(F)c(Cl)c1)c1cc(Br)c(Br)s1	-10	-15	90*
CC(=O)c1ccc(NC(=O)CSc2nnc(-c3ccc4ccccc4c3)n2C)cc1	2	8	19
N/C(=N\OC(=O)C1CCc2ccccc2O1)c1ccc(C(F)(F)F)cc1 (centres undefined)	-4	8	35
O=S(=O)(Nc1cc(C(F)(F)F)cc(C(F)(F)F)c1)c1cccc2nsnc12	-3	3	89*
SMILES	rat GALR2 ag	TLR4 MyD88 blk	S1P1 ag
CC1CCCN(c2ccc([N+](=O)[O-])cc2)C1 (centres undefined)	-4	9	8
FC(F)(F)c1cc(N=NN2CCOCC2)cc(C(F)(F)F)c1	-11	4	-17
Cc1ccc(S(=O)(=O)NC(=O)N(C)CCc2ccccn2)cc1	-6	5	4
Cc1oc(-c2ccc(Cl)cc2)cc1C(=O)/C(C#N)=C/c1cccs1	-6	-6	0
O=S(=O)(Nc1ccc2c(c1)OCCO2)c1csc(-c2cc(C(F)(F)F)on2)c1	-5	6	82*
COC(=O)c1sc2ccccc2c1OC(=O)c1cccs1	-8	-3	23
COc1ccc(/C(C)=N/O)cc1CN1CCCC1	-7	1	-5
O=[N+]([O-])c1ccc(C2=NN(c3ccccc3)C(c3ccco3)C2)cc1 (centres undefined)	-20	70*	74
CCOC(=O)c1sc(-c2sccc2COc2ccc(Cl)cc2)nc1C	-10	-9	-4
Cc1nnsc1C(=O)NNc1cc(Cl)ccc1Cl	-5	5	34
CC(=O)NC1=CC(=O)CC(C)(C)C1	-7	13	-8
NC(N)=NC(N)=Nc1ccc2c(c1)OCCO2	-7	3	-4
O=C(O)c1ccc(OCc2ccccc2)cc1	-2	-4	-16
CCCc1cnc(Oc2ncnc3cc(Cl)ccc23)nc1	-4	-2	-12
O=S(=O)(c1cc(Br)c(Br)s1)N1CCCCC1	-4	4	34
O=C1c2cccc3c(Sc4ccccc4)ccc(c23)C(=O)N1NCCO	-1	-11	2
COC(=O)c1sc2ccccc2c1Cl	-3	14	107*
CCSc1ccc2c3c(cccc13)C(=O)N(Cc1ccccc1)C2=O	128*	-20	-31
N#C/C(=C\c1cc(C#Cc2ccccc2)cs1)C(=O)c1ccco1	5	1	-6
Clc1ccc(COc2ccc(-c3noc(C4CC4)n3)cc2)cc1	-8	0	101*
Cc1ccc(C)n1-c1ccc(OC(F)(F)F)cc1	-5	-14	3
CC12NC(=O)NC1(C)NC(=O)N2 (centres undefined)	-3	-7	-8
CC(C)(C)c1cc(C(=O)NCc2ccc(C#N)cc2)n(Cc2ccccc2)n1	-9	-7	5
Cc1noc(C)c1S(=O)(=O)N(Cc1ccccc1)C(C)C	47*	-6	3
O=C(NCCCN1CCOCC1)c1ccccc1NC(=O)c1sc2ccccc2c1Cl	-7	-3	-1
SMILES	rat GALR2 ag	TLR4 MyD88 blk	S1P1 ag
O=C(N/C(=C\c1ccc(-c2ccc([N+](=O)[O-])cc2)o1)c1nc2ccccc2[nH]1)c1ccccc1	-17	50*	68
N#Cc1c2ccccc2cn1Cc1cccc(Cl)c1	-7	.	93*
O=C1CN(c2ccccc2)C(=O)N1c1ccccc1	-5	5	-3
C/C=C(\C)C(=O)NC(=S)NNC(=O)c1cc(OC)c(OC)c(OC)c1	-6	0	-11
Cn1cc(S(=O)(=O)NCc2ccc3c(c2)OCO3)c(C(F)(F)F)n1	0	9	12
COC(=O)c1c(C)noc1-c1ccc(C(F)(F)F)cc1	-6	-4	-8
COc1ccc2nsnc2c1	-8	6	0
CCCc1c(C)nc(SCC(=O)c2cccc([N+](=O)[O-])c2)[nH]c1=O	-3	-1	1
Cc1cc(S(=O)(=O)Cc2ccc(NC(=O)C(Cl)(Cl)Cl)cc2)c(C)cc1Cl	16*	-4	5
COC(=O)/C(=C\N(C)C)S(=O)(=O)c1cc(C)c(Cl)cc1C	-6	4	-7
CN(C)C(=O)c1cc(-c2ccccc2)c(C(F)(F)F)s1	-3	4	35
CCO/N=C/c1nn(C(=O)NC)cc1Br	-6	3	-7
N#CC(CO)Cc1cc([N+](=O)[O-])ccc1N1CCCCC1 (centres undefined)	-7	1	95*
CCOC(=O)C(O)(c1ccc(NC(=O)Nc2ccc3ccccc3c2)c(OC)c1)C(F)(F)F (centres undefined)	-7	-7	22
c1ccc(-c2nc(-c3ccc(-c4ccon4)s3)no2)cc1	-3	-5	87*
COc1ccc(N2C(=O)C=CC2=O)cc1OC	-4	3	23
Cc1nc(C(F)(F)F)c(C(=O)O/N=C(\N)c2cccc(C(F)(F)F)c2)s1	-8	1	99*
O=[N+]([O-])c1ccc(Sc2nc3ccccc3[nH]2)c(Cl)c1	-2	3	16
CCOC(=O)/C(C#N)=C/Nc1ccncc1	-4	5	-6
Cc1nnsc1C(=O)Nc1ccccc1SCc1cccc(C(F)(F)F)c1	-11	9	88*
N/C(=N\OC(=O)c1csc([N+](=O)[O-])c1)c1cccc(C(F)(F)F)c1	-7	.	45
Nc1ccc(C(F)(F)F)cc1N	-8	-3	4
CCOC(=O)/C(C#N)=C/Nc1nc2ccc(C)cc2s1	-5	-8	87*
COc1ccc(CCN2CC(C(=O)O)CC2=O)cc1OC (centres undefined)	-4	-2	-12

Screening data: PubChem BioAssay, The Scripps Research Institute Molecular Screening Center
